This passage reports AC50 and outcome results from PubChem BioAssay (NCATS).

Active and inactive are the calls of the source. The rule behind the calls is not given here.

The conditions of one experiment: Ebola virus entry assay, ratio channel.
Broadly, the AC50 is the concentration at which the activity in the assay is half-maximal. On to `CCC(=O)c1ccc2c(c1)N(CCCN(C)C)c1ccccc1S2`, for which the AC50 is 17.8 µM (active).
`CN(CCCN1c2ccccc2CCc2ccccc21)CC(=O)c1ccc(Cl)cc1`: the AC50 was 25.1 µM (active).
With `CC(=O)NC(Cc1ccccc1)C(=O)O` (stereo not drawn), the result was inactive.
For the molecule `CC1(C)[C@H](C(=O)O)N2C(=O)C[C@H]2S1(=O)=O`, the AC50 was 11.2 µM (active).
Consider `CCc1cccc(N(C)C(N)=Nc2cccc3ccccc23)c1`, for which the AC50 was 14.1 µM (active).
`CN(C)c1ccc(C(=C2C=CC(=[N+](C)C)C=C2)c2ccccc2)cc1`: the AC50 is 0.708 µM (active).
For the molecule `COC(=O)C1=C(C)NC(C)=C(C(=O)OCCCN2CCC(c3ccccc3)(c3ccccc3)CC2)C1c1cccc([N+](=O)[O-])c1` (stereo not drawn), the AC50 was 2.51 µM (active).
Turning to `C[C@@H]1CCC[C@H](C)N1CCCC(O)(c1ccccc1)c1ccccn1` (stereo partly drawn), the AC50 is 22.4 µM (active).
For the molecule `COc1ccc(/C=C/C(=O)c2ccc(OC)cc2OC)cc1`, the result was inactive.
As to `c1cc(CN2CCCCC2)cc(OCCCNc2nc3ccccc3s2)c1`, the AC50 is 12.6 µM (active).
`CC(C)COCC(CN(Cc1ccccc1)c1ccccc1)N1CCCC1` (stereo not drawn): the AC50 is 2 µM (active).
Turning to `Cc1ccc(N(CC2=NCCN2)c2cccc(O)c2)cc1`, the AC50 was 31.6 µM (active).
Consider `CC(C)(C)c1ccc(C(=O)CCCN2CCC(OC(c3ccccc3)c3ccccc3)CC2)cc1`, for which the AC50 was 8.91 µM (active).
Same read-out and setting: the same measure for `CCN(CC)CCNc1ccc(CO)c2sc3ccccc3c(=O)c12`: 14.1 µM (active).
For `CC(Oc1c(Cl)cccc1Cl)C1=NCCN1` (stereo not drawn), the outcome was inactive.
For `CN(C)CC/C=C1\c2ccccc2Sc2ccc(Cl)cc21`, the AC50 is 3.16 µM (active).
The same measure, in the same setting: with `CN(C)CCOC(c1ccccc1)c1ccccc1` the figure was 17.8 µM (active); with `O=c1c(-c2ccccc2)c1-c1ccccc1`, 39.8 µM (active); with `CCN(CC)CCOC(=O)C(c1ccccc1)C1CCCCC1` (stereo not drawn), 1.58 µM (active).
As to `CCN(CC)CCOc1ccc(/C(=C(\Cl)c2ccccc2)c2ccccc2)cc1`, the AC50 is 1.26 µM (active).
Regarding `OC(C#CCN1CCCC1)(c1ccccc1)c1ccccc1`, the result was inactive.
For the molecule `Cc1nc(C2CCCCC2)c(-c2ccc(S(N)(=O)=O)c(F)c2)o1`, the half-maximal activity concentration (AC50) was 31.6 µM (active).
On the same count and under the same terms, with `CC1CCCCN1CCCOC(=O)c1ccc(OC2CCCCC2)cc1` (stereo not drawn) the figure was 7.94 µM (active).
As for `CCC(C(=O)OCCN1CCOC(c2ccccc2)C1C)c1ccccc1` (stereo not drawn), the AC50 was 28.2 µM (active).
The same measure, in the same setting: with `CN1CCCC(n2nc(Cc3ccc(Cl)cc3)c3ccccc3c2=O)CC1` (stereo not drawn) the figure was 3.16 µM (active); with `CN1CCC(N(Cc2cccs2)c2ccccc2)CC1`, 3.16 µM (active).
Consider `CSc1ccc(/C=C2/C(C)=C(CC(=O)O)c3cc(F)ccc32)cc1`, for which the result was inactive.
With `O=C(CCN1CCN2CCCC2C1)N1c2ccccc2Sc2ccc(Cl)cc21` (stereo not drawn), the AC50 was 10 µM (active).
With `NC(=O)C1(N2CCCCC2)CCN(CCCN2c3ccccc3CCc3ccc(Cl)cc32)CC1`, the half-maximal activity concentration (AC50) is 3.55 µM (active).
As for `CCN(CCCCOC(=O)c1ccc(OC)c(OC)c1)C(C)Cc1ccc(OC)cc1` (stereo not drawn), the AC50 is 15.8 µM (active).
As for `CCCCNc1ccc(C(=O)OCCN(C)C)cc1`, the AC50 is 28.2 µM (active).
On to `CCCCCCOC(=O)NC(=N)c1ccc(NCc2nc3cc(C(=O)N(CCC(=O)OCC)c4ccccn4)ccc3n2C)cc1`, for which the AC50 is 3.16 µM (active).
Consider `Oc1c(Cl)cc(Cl)c2cccnc12`, for which the outcome was inactive.
Turning to `CN1CCN(C2=Nc3ccccc3Sc3ccc(Cl)cc32)CC1`, the outcome was inactive.
On to `CN(C)C/C=C(/c1ccc(Br)cc1)c1cccnc1`, for which the result was inactive.
`Cc1cccc(N(C)C(=S)Oc2ccc3c(c2)C2CCC3C2)c1` (stereo not drawn): the outcome was inactive.
`COC(=O)C1=C(C)NC(C)=C(C(=O)OC(C)(C)CN(C)CCC(c2ccccc2)c2ccccc2)C1c1cccc([N+](=O)[O-])c1` (stereo not drawn): the AC50 was 12.6 µM (active).
`COCC(=O)O[C@]1(CCN(C)CCCc2nc3ccccc3[nH]2)CCc2cc(F)ccc2[C@@H]1C(C)C`: the AC50 was 2.24 µM (active).
For the molecule `CCCCCCCCCCCCCCCCCCNC(=O)OC1CCN(C(=O)OC[C@H](COC(=O)N(Cc2cccc[n+]2CC)C(=O)c2ccccc2OC)OC)CC1`, the result was inactive.

The conditions of the next experiment: Ebola virus entry assay, reporter ratio channel; Channel type: primary.
In the case of `CCC(=O)c1ccc2c(c1)N(CCCN(C)C)c1ccccc1S2`, the AC50 was 17.8 µM (active).
Take `CN(CCCN1c2ccccc2CCc2ccccc21)CC(=O)c1ccc(Cl)cc1`: the AC50 was 25.1 µM (active).
With `CC(=O)NC(Cc1ccccc1)C(=O)O` (stereo not drawn), the result was inactive.
In the case of `CC1(C)[C@H](C(=O)O)N2C(=O)C[C@H]2S1(=O)=O`, the AC50 was 11.2 µM (active).
The same measure, in the same setting: the same measure for `CCc1cccc(N(C)C(N)=Nc2cccc3ccccc23)c1`: 14.1 µM (active); for `CN(C)c1ccc(C(=C2C=CC(=[N+](C)C)C=C2)c2ccccc2)cc1`: 0.708 µM (active); for `COC(=O)C1=C(C)NC(C)=C(C(=O)OCCCN2CCC(c3ccccc3)(c3ccccc3)CC2)C1c1cccc([N+](=O)[O-])c1` (stereo not drawn): 2.51 µM (active).
Consider `C[C@@H]1CCC[C@H](C)N1CCCC(O)(c1ccccc1)c1ccccn1` (stereo partly drawn), for which the AC50 is 22.4 µM (active).
For the molecule `COc1ccc(/C=C/C(=O)c2ccc(OC)cc2OC)cc1`, the AC50 was 39.8 µM (active).
With `c1cc(CN2CCCCC2)cc(OCCCNc2nc3ccccc3s2)c1`, the AC50 was 12.6 µM (active).
Same read-out and setting: the same measure for `CC(C)COCC(CN(Cc1ccccc1)c1ccccc1)N1CCCC1` (stereo not drawn): 2 µM (active); for `Cc1ccc(N(CC2=NCCN2)c2cccc(O)c2)cc1`: 31.6 µM (active).
For `CC(C)(C)c1ccc(C(=O)CCCN2CCC(OC(c3ccccc3)c3ccccc3)CC2)cc1`, the AC50 is 8.91 µM (active).
Still for that read-out and setting: the same measure for `CCN(CC)CCNc1ccc(CO)c2sc3ccccc3c(=O)c12`: 14.1 µM (active); for `CC(Oc1c(Cl)cccc1Cl)C1=NCCN1` (stereo not drawn): 39.8 µM (active); for `CN(C)CC/C=C1\c2ccccc2Sc2ccc(Cl)cc21`: 3.16 µM (active).
Still for that read-out and setting: the same measure for `CN(C)CCOC(c1ccccc1)c1ccccc1`: 17.8 µM (active).
Regarding `O=c1c(-c2ccccc2)c1-c1ccccc1`, the AC50 was 39.8 µM (active).
For `CCN(CC)CCOC(=O)C(c1ccccc1)C1CCCCC1` (stereo not drawn), the half-maximal activity concentration (AC50) was 1.58 µM (active).
On the same count and under the same terms, with `CCN(CC)CCOc1ccc(/C(=C(\Cl)c2ccccc2)c2ccccc2)cc1` the figure was 1.26 µM (active); with `OC(C#CCN1CCCC1)(c1ccccc1)c1ccccc1`, 35.5 µM (active); with `Cc1nc(C2CCCCC2)c(-c2ccc(S(N)(=O)=O)c(F)c2)o1`, 31.6 µM (active).
Take `CC1CCCCN1CCCOC(=O)c1ccc(OC2CCCCC2)cc1` (stereo not drawn): the AC50 was 7.94 µM (active).
On to `CCC(C(=O)OCCN1CCOC(c2ccccc2)C1C)c1ccccc1` (stereo not drawn), for which the concentration at half-maximal activity (AC50) is 28.2 µM (active).
On to `CN1CCCC(n2nc(Cc3ccc(Cl)cc3)c3ccccc3c2=O)CC1` (stereo not drawn), for which the AC50 was 3.16 µM (active).
Same read-out and setting: the same measure for `CN1CCC(N(Cc2cccs2)c2ccccc2)CC1`: 3.16 µM (active).
On to `CSc1ccc(/C=C2/C(C)=C(CC(=O)O)c3cc(F)ccc32)cc1`, for which the result was inactive.
Consider `O=C(CCN1CCN2CCCC2C1)N1c2ccccc2Sc2ccc(Cl)cc21` (stereo not drawn), for which the AC50 is 10 µM (active).
The same measure, in the same setting: the same measure for `NC(=O)C1(N2CCCCC2)CCN(CCCN2c3ccccc3CCc3ccc(Cl)cc32)CC1`: 3.55 µM (active).
As for `CCN(CCCCOC(=O)c1ccc(OC)c(OC)c1)C(C)Cc1ccc(OC)cc1` (stereo not drawn), the AC50 is 15.8 µM (active).
As to `CCCCNc1ccc(C(=O)OCCN(C)C)cc1`, the AC50 is 28.2 µM (active).
Take `CCCCCCOC(=O)NC(=N)c1ccc(NCc2nc3cc(C(=O)N(CCC(=O)OCC)c4ccccn4)ccc3n2C)cc1`: the AC50 is 3.16 µM (active).
`Oc1c(Cl)cc(Cl)c2cccnc12`: the AC50 is 39.8 µM (active).
Regarding `CN1CCN(C2=Nc3ccccc3Sc3ccc(Cl)cc32)CC1`, the AC50 is 39.8 µM (active).
Consider `CN(C)C/C=C(/c1ccc(Br)cc1)c1cccnc1`, for which the AC50 is 35.5 µM (active).
On the same count and under the same terms, with `Cc1cccc(N(C)C(=S)Oc2ccc3c(c2)C2CCC3C2)c1` (stereo not drawn) the figure was 39.8 µM (active); with `COC(=O)C1=C(C)NC(C)=C(C(=O)OC(C)(C)CN(C)CCC(c2ccccc2)c2ccccc2)C1c1cccc([N+](=O)[O-])c1` (stereo not drawn), 12.6 µM (active).
As to `COCC(=O)O[C@]1(CCN(C)CCCc2nc3ccccc3[nH]2)CCc2cc(F)ccc2[C@@H]1C(C)C`, the AC50 was 2.24 µM (active).
`CCCCCCCCCCCCCCCCCCNC(=O)OC1CCN(C(=O)OC[C@H](COC(=O)N(Cc2cccc[n+]2CC)C(=O)c2ccccc2OC)OC)CC1`: the outcome was inactive.
